From PubChem
ELG1 DNA repair: ELG1-dependent DNA repair inhibition | 2.3% of 330,000 active | Potency, µM (titrated, usually from 46.1 µM), inactives show at the highest dose activity change, negative = inhibition, most hits filed as inhibitors | HEK293T ELG1-luciferase reporter, luminescence, 16 h; DNA damage induced by 5-fluorouridine; note: potency is the fitted concentration of half-maximal effect; nearly all actives have a fitted effect of over 55% in size
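In this reporter screen, reduction of luminescence relative to DMSO vehicle indicated activity. Compounds and 5-fluorouridine were added together to 2,000 cells per well, incubated for 16 hr at 37 °C, then developed with ONE-Glo.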
Gal4-VP16 FLuc: inhibits Gal4-VP16 luciferase reporter, ROR gamma counter-screen. Drosophila S2 Gal4-VP16 UAS-luciferase, luminescence, 20 h. 3.5% of 310,000 active. AID 2546. Potency, µM (doses to about 53.6 µM), inactives show at the top dose activity, negative = inhibition, actives largely listed as inhibitors;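 note: Gal4-VP16 expression switched on by copper sulfate through the metallothionein promoter; potency is the fitted concentration of half-maximal effect; nearly all actives have a fitted effect of over 50% in size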
RORg inh: inhibitors of mouse ROR gamma transcriptional activity | P51450 | Drosophila S2 Gal4-RORgamma UAS-luciferase reporter, 20 h | Potency, µM (highest dose often 53.6 µM), inactives show at the top dose activity change, negative = inhibition, usual class: inhibitors | 5.4% of 310,000 active; note: potency is the fitted concentration of half-maximal effect; nearly all actives have a fitted effect of over 60% in size
Target sequence (P51450 whole entry, looked up, the tested form may be a part): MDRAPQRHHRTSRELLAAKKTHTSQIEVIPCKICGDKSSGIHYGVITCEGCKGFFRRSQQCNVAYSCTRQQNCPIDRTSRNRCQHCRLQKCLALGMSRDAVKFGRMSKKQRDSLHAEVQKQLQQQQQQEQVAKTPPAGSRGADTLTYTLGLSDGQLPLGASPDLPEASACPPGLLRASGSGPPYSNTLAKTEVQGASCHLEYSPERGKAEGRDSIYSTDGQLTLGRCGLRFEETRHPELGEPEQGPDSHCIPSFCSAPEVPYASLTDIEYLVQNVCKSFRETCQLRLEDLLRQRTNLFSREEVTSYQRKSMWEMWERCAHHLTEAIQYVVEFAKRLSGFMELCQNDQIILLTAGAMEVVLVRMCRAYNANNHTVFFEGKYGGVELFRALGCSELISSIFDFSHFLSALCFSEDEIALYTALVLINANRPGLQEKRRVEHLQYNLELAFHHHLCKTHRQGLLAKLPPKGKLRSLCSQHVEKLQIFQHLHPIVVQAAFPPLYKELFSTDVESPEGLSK
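Schneider cells (Drosophila), stable Gal4 DBD–ROR gamma + UAS-luc; 1 hr cmpd preincubation; Cu2+ induction 700 uM final; 20 hr ambient; luminescence.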
IL-1B inflam inh: inflammasome signaling inhibition, IL-1 beta readout | AID 743279 | 4.7% of 360,000 active | THP-1 LPS/ATP IL-1B secretion, AlphaLISA, 16 h; active compounds read low | activity change, % at 57.5 µM; in the data active = activity change below about -50%; inconclusive = mostly about -30% to -49%
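Secreted IL-1B measured by AlphaLISA bead assay after 16 h compound exposure of THP-1 cells; compounds (final up to 57.5 uM) added 1 h before LPS (250 ng/mL) and ATP (1.25 mM) stimulation; lower signal means less secretion.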
TDP1 cell noCPT: qHTS for Inhibitors of human tyrosyl-DNA phosphodiesterase 1 (TDP1): qHTS in cells in absence of CPT. DT40 Tdp1-/- hTDP1 cells, no CPT, ATP luminescence, 48 h. Potency, µM (highest dose often 46.2 µM), for the others: at the highest dose activity change, negative = growth inhibition, hits mostly inhibitors. 15% of 420,000 active. AID 686978, 2013; note: potency is the fitted concentration of half-maximal effect; nearly all actives have a fitted effect of over 55% in size
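Chicken DT40 Tdp1-/- cells stably complemented with human TDP1 were seeded at 400 cells/well with DMSO in place of 20 nM camptothecin. After compound pinning, cells grew at least 48 hr at 37 °C; viability read by CellTiter-Glo luminescence.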
TDP1 cell CPT: DT40-hTDP1 cell growth loss with CPT. 12% of 420,000 active. Potency, µM (doses to about 46.2 µM), for the others: at the highest dose activity change, negative = growth inhibition, usual class: inhibitors. chicken DT40 Tdp1-/-;hTDP1 cells + 20 nM CPT, ATP luminescence, 48 h. AID 686979; note: potency is the fitted concentration of half-maximal effect; nearly all actives have a fitted effect of over 55% in size
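Chicken DT40 Tdp1-/- cells complemented with human TDP1, 400 cells/well, exposed to compounds plus 20 nM camptothecin for at least 48 h at 37 C; viability read as ATP content by CellTiter-Glo luminescence.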
An asterisk follows results filed as active; u = inconclusive; x = not tested or not shown; ! = not active in a repeat; [ ] = dose if it differs, or a comment. A selection: hits, their analogues and other compounds. The true share with any hit is near 21%. Unless noted, calls come from the whole dose curve; as a rule, active = well fitted curve in the direction sought with a large enough effect; inconclusive = small, poorly fitted or top-dose-only effect, or another doubt; inactive = no such curve, though single readings can be large; an effect the other way counts as inactive or inconclusive. % is set by controls: 0 for no effect and ±100 for the full control effect.

SMILES	ELG1 DNA repair	Gal4-VP16 FLuc	RORg inh	IL-1B inflam inh	TDP1 cell noCPT	TDP1 cell CPT
O=C(CCC(=O)N1CCSc2ccccc21)Nc1ccc(Cl)cc1	x	x	x	x	21µM*	15µM*
Cc1ccc(NC(=O)c2nc(S(C)(=O)=O)ncc2N(Cc2ccccc2)Cc2ccco2)c(C)c1	x	x	x	x	18µM*	13µM*
CC(=O)c1c(N2CCN(Cc3ccccc3)CC2)nc(=S)n(-c2ccccc2)c1C	3%	4%	0%	-19	23µM*	u
CON(C)C(=O)/C=C/c1ccc([B-](F)(F)F)cc1	x	x	x	0	-26%	u
CCNC(=S)N/N=C(\C)c1cc2ccccc2o1	u	7.9µM*	3.5µM*	-52*	u	u
Cc1sc2ncnc(NCc3ccco3)c2c1C	u	20µM*	19%	-59*	16µM*	10µM*
Cc1cccc(NC(=S)N=Nc2c(O)n(C)c3ccc(S(=O)(=O)N4CCOCC4)cc23)c1	3%	0.71µM*	0.13µM*	3	3.3µM*	3.7µM*
CC(=O)Oc1c(Cl)cc(Cl)cc1/C=C/c1ccc2ccccc2n1	u	15%	19%	-66*	-6%	u
CC(C)(C)Nc1nc(N2CCCC2)nc(N2CCCC2)n1	-1%	-3%	-12%	53	16µM*	u
Nn1c(SCC(=O)N2CCOCC2)nnc1-c1cccnc1	15%	x	x	8	2%	-3%
COc1ccc(OC)c(NC(=O)[C@H](CSCc2ccccc2)N2Cc3ccccc3C2=O)c1	x	x	x	x	u	21µM*
Cc1cccc(N(CC(=O)NCCSCc2ccccc2)S(=O)(=O)c2ccccc2)c1C	x	x	x	x	u	23µM*
Cc1ccc(C(NC(=O)Nc2ccccn2)C(Cl)(Cl)Cl)cc1F (stereo unspecified)	1%	-1%	3%	56	21µM*	u
FC(F)(F)c1cnc2c(c1)[nH]c(=S)n2-c1ccc(Cl)cc1	16µM*	u	7.9µM*	-28	u	21µM*
Nc1c(N(CCO)C(=O)COc2ccc(Cl)cc2)c(=O)[nH]c(=O)n1Cc1ccccc1	12%	-3%	-23%[10 µM]	-9	11%	-7%
CCc1nc2c(OCC(=O)C(C)(C)C)cccn2c1N(C)C(=O)c1ccc(C)cc1	x	x	x	-18	u	u
Cc1onc(C(=O)N2CCN(C(c3ccccc3)c3ccccc3)CC2)c1[N+](=O)[O-]	u	21%	-30%	-99*	u	u
CCCNc1nc2c(c(=O)n(C)c(=O)n2C)n1Cc1ccc(F)cc1	u	u	43%	13	9.2µM*	6.5µM*
CN1CCN(c2ncc3nc(CCc4ccccc4)c(=O)n(CCC#N)c3n2)CC1	x	-8%	-11%	x	u	u
O=C(NC(=S)Nc1ccccc1N1CCCC1)c1ccc(-c2cccc([N+](=O)[O-])c2)o1	15µM*	-23%	13%	u	u	u
Cc1c(C)c(C)c(S(=O)(=O)n2[nH]c(=O)c(CCO)c2C)c(C)c1C	u	2%	19%	-10	u	3%
CC(C)c1ccc(N2C(=O)CC(Sc3nc4ccccc4o3)C2=O)cc1 (stereo unspecified)	u	4µM*	5µM*	-1	5.8µM*	4.6µM*
CS(=O)(=O)c1ccccc1C(=O)Nc1nc2ccccc2[nH]1	6%	0%	6%	0	-7%	3%
CC(C)NC(=O)CN1C(=O)COc2ccc(S(=O)(=O)N3CCCCCC3)cc21	x	x	x	x	1%	-1%
C[C@H]1CN([C@@H](C)CO)C(=O)c2cc(NC(=O)C3CCCCC3)ccc2O[C@H]1CN(C)C(=O)Nc1ccc2c(c1)OCO2	1.3µM*	x	x	-27	u	u
SMILES	ELG1 DNA repair	Gal4-VP16 FLuc	RORg inh	IL-1B inflam inh	TDP1 cell noCPT	TDP1 cell CPT
CC1CCN(S(=O)(=O)c2ccc3c(c2)c(=O)c(C(=O)NC(C)c2ccccc2)cn3C)CC1 (stereo unspecified)	x	x	x	x	23µM*	u
Cn1c(CNC(=O)CSc2n[nH]c(-c3ccccc3Cl)n2)nc2ccccc21	x	x	x	x	-20%	-16%
O=C(/C=C/Nc1cccc(F)c1)c1ccco1	u	u	u	5	-19%	-7%
CN(C)c1ccc(/C=C(\NC(=O)c2ccccc2)C(=O)NCCN2CCOCC2)cc1	-6%	-9%	-29%	-13	-4%	-3%
Cc1noc2ncnc(N3CCCC(C(=O)NC(C)C)C3)c12 (stereo unspecified)	x	x	x	x	u	-27%
Cc1c(/C=N/NC(=O)c2ccc3c(c2)OCO3)cnn1C	5%	0%	-20%	0	5%	-5%
CS(=O)(=O)N1CCC2(CCCN(Cc3ccccc3)C2)CC1	x	-5%	4%	x	-9%	7%
Cc1ccc(CC2C(=O)N(c3cc(C)ccc3C)C(=O)C2C)cc1 (stereo unspecified)	-1%	-3%	u	0	-21%	-25%
COc1ccc(/C=C/C(=O)NCc2cccnc2)cc1	u	0%	21%	21	-12%	-1%
CCCC1(C(=O)OC)C=C2C(=C(C)C(=O)C2C)CN1 (stereo unspecified)	x	6%	-19%	x	x	x
CSCCC(c1nnnn1-c1c(C)cccc1C)N1CCN(C/C=C/c2ccccc2)CC1 (stereo unspecified)	x	x	x	-59*	18µM*	u
O=C(COc1ccccc1)OCC(=O)c1ccc(S(=O)(=O)N2CCCCC2)cc1	-1%	x	x	27	-1%	-8%
O=C(Nc1ccc(N2CCOCC2)c(S(=O)(=O)Nc2ccc(Cl)cc2)c1)c1ccc(=O)[nH]n1	-12%	x	x	-56*	-16%	-22%
O=C(NCC(c1ccc(F)cc1)N1CCOCC1)c1ccc(C(=O)c2ccccc2)cc1 (stereo unspecified)	-19%	0%	-2%	-10	21µM*	u
Cc1ccc(NC(=O)Cn2c(O)c(N=NC(N)=O)c3ccccc32)cc1	u	2%	-7%	-2	u	u
Cn1c(=O)c2c(-c3ccccc3)n(-c3cccc(C#N)c3)cc2n(C)c1=O	x	x	x	x	23µM*	16µM*
